Results from the supplement of paper PMC8728848.
This is one part of a sample in which the strongest signals are shown more often than they occur.

Columns and labels:
Experiment in all cases: glycan array binding signal (z-score within array); higher = stronger binding
Conditions in all cases: glycan notation: IUPAC condensed, linker removed
[1] = biological target: Gal(b1-4)GlcNAc(b1-3)Gal(b1-4)GlcNAc(b1-6)[Gal(b1-3)]GalNAc
Outline: (§1)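 Glycan array data were curated from 3228 arrays in the Consortium for Functional Glycomics database and kept only where the protein sequence was available. Glycan names were converted to IUPAC-condensed notation, and columns mapping to the same glycan were averaged. The binding signal is a within-array Z-score, averaged across arrays of the same protein sequence at different concentrations or buffers and across linkers. Negative Z-scores can be read as non-binding.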

[2] = biological target: Gal3S(b1-4)[Fuc(a1-3)]GlcNAc6S
Outline: as §1

Gal3S6S(b1-4)GlcNAc6S = biological target: Gal3S6S(b1-4)GlcNAc6S
Outline: as §1

Gal6P(b1-4)GlcNAc = biological target: Gal6P(b1-4)GlcNAc
Outline: as §1

GalNAc(b1-4)GlcNAc = biological target: GalNAc(b1-4)GlcNAc
Outline: as §1

GalNAc4S6S(b1-4)GlcNAc = biological target: GalNAc4S6S(b1-4)GlcNAc
Outline: as §1

GalNAc6S(b1-4)GlcNAc = biological target: GalNAc6S(b1-4)GlcNAc
Outline: as §1

Glc(b1-4)Glc = biological target: Glc(b1-4)Glc
Outline: as §1

[3] = biological target: GlcNAc(a1-4)Gal(b1-4)GlcNAc
Outline: as §1

[4] = biological target: GlcNAc(a1-4)Gal(b1-4)GlcNAc(b1-3)Gal(b1-4)GlcNAc(b1-3)Gal(b1-4)GlcNAc
Outline: as §1

[5] = biological target: GlcNAc(b1-3)Gal(b1-4)GlcNAc(b1-3)Gal(b1-4)GlcNAc
Outline: as §1

[6] = biological target: GlcNAc(b1-3)Gal(b1-4)GlcNAc(b1-3)Gal(b1-4)GlcNAc(b1-2)Man(a1-3)[GlcNAc(b1-3)Gal(b1-4)GlcNAc(b1-3)Gal(b1-4)GlcNAc(b1-2)Man(a1-6)]Man(b1-4)GlcNAc(b1-4)[Fuc(a1-6)]GlcNAc
Outline: as §1

[7] = biological target: GlcNAc(b1-6)Gal(b1-4)GlcNAc
Outline: as §1

[8] = biological target: GlcNAc6S(b1-3)Gal(b1-4)GlcNAc
Outline: as §1

[9] = biological target: Man(a1-2)Man(a1-3)[Man(a1-2)Man(a1-6)]Man
Outline: as §1

[10] = biological target: Man(a1-2)Man(a1-6)[Man(a1-3)]Man(a1-6)[Man(a1-2)Man(a1-2)Man(a1-3)]Man
Outline: as §1

[11] = biological target: Man(a1-3)[Man(a1-6)]Man(b1-4)GlcNAc(b1-4)[Fuc(a1-6)]GlcNAc
Outline: as §1

[12] = biological target: Neu5Ac(a2-3)Gal(b1-3)GalNAc
Outline: as §1

[13] = biological target: Neu5Ac(a2-3)Gal(b1-3)GalNAc(b1-4)[Neu5Ac(a2-3)]Gal(b1-4)Glc
Outline: as §1

[14] = biological target: Neu5Ac(a2-3)Gal(b1-3)GalNAc(b1-4)[Neu5Ac(a2-8)Neu5Ac(a2-3)]Gal(b1-4)Glc
Outline: as §1

[15] = biological target: Neu5Ac(a2-3)Gal(b1-4)GlcNAc(b1-2)Man(a1-3)[Neu5Ac(a2-3)Gal(b1-4)GlcNAc(b1-2)Man(a1-6)]Man(b1-4)GlcNAc(b1-4)[Fuc(a1-6)]GlcNAc
Outline: as §1

[16] = biological target: Neu5Ac(a2-3)Gal(b1-4)GlcNAc(b1-3)Gal(b1-4)GlcNAc
Outline: as §1

[17] = biological target: Neu5Ac(a2-6)Gal(b1-4)GlcNAc(b1-2)Man
Outline: as §1

[18] = biological target: Neu5Ac(a2-6)Gal(b1-4)GlcNAc(b1-2)Man(a1-6)[Man(a1-3)]Man(b1-4)GlcNAc(b1-4)GlcNAc
Outline: as §1

[19] = biological target: Neu5Ac(a2-6)Gal(b1-4)GlcNAc(b1-3)Gal(b1-3)GlcNAc
Outline: as §1

[20] = biological target: Neu5Ac(a2-6)GalNAc(b1-4)GlcNAc6S
Outline: as §1

[21] = biological target: Neu5Ac(a2-8)Neu5Ac(a2-3)Gal(b1-3)GalNAc(b1-4)[Neu5Ac(a2-3)]Gal(b1-4)Glc
Outline: as §1

[22] = biological target: Neu5Ac(a2-8)Neu5Ac(a2-8)Neu5Ac(a2-8)Neu5Ac(a2-3)[GalNAc(b1-4)]Gal(b1-4)Glc
Outline: as §1

[23] = biological target: Neu5Ac9Ac(a2-3)Gal(b1-3)GlcNAc
Outline: as §1

Neu5Gc(a2-6)GalNAc = biological target: Neu5Gc(a2-6)GalNAc
Outline: as §1

B1: AT1G80310(18) (Arabidopsis thaliana), Q0WP36 (protein)
chain: METTTTPLLPGDRSRCGWLRRRLRLKNPLSSELSGAVGDLGTFIPIVLTLTLVSNLDLSTTLIFTGFYNIATGLLFDIPMPVQPMKSIAAVAVSESPHLTPSQIAAAGASTAATLLLLGATGAMSFLYNIIPLPVVRGVQLSQGLQFAFTAIKYVRFNYDTATLKPSSSPRIWLGLDGLILALAALLFIILSTGSGNDREAEDGDLAETSSNESQSRRRRLRLLSSIPSALIVFALGLVLCFIRDPSIFKDLKFGPSKFHILRISWDDWKIGFLRAAIPQIPLSVLNSVIAVCKLSNDLFDKELSATTVSISVGVMNLIGCWFGAMPVCHGAGGLAGQYRFGARSGLSVIFLGIGKLIVGLVFGNSFVRILSQFPIGILGVLLLFAGIELAMASKDMNSKEDSFIMLVCAAVSMTGSSAALGFGCGVVLYLLLKLRTLDCSSVTLFSRSSDESQVDSEAAPRDV
- glycan array binding signal (z-score) [1]: -0.516
- glycan array binding signal (z-score) [2]: -0.286
- glycan array binding signal (z-score) (Gal3S6S(b1-4)GlcNAc6S): 0.953
- glycan array binding signal (z-score) (Gal6P(b1-4)GlcNAc): 0.119
- glycan array binding signal (z-score) (GalNAc(b1-4)GlcNAc): 3.09
- glycan array binding signal (z-score) (GalNAc4S6S(b1-4)GlcNAc): 3.56
- glycan array binding signal (z-score) (GalNAc6S(b1-4)GlcNAc): 2.89
- glycan array binding signal (z-score) (Glc(b1-4)Glc): 1.3
- glycan array binding signal (z-score) [3]: -0.622
- glycan array binding signal (z-score) [4]: 0.229
- glycan array binding signal (z-score) [5]: -0.512
- glycan array binding signal (z-score) [6]: 1.31
- glycan array binding signal (z-score) [7]: -0.608
- glycan array binding signal (z-score) [8]: 0.436
- glycan array binding signal (z-score) [9]: -0.796
- glycan array binding signal (z-score) [10]: -0.243
- glycan array binding signal (z-score) [11]: -0.517
- glycan array binding signal (z-score) [12]: 0.654
- glycan array binding signal (z-score) [13]: -0.383
- glycan array binding signal (z-score) [14]: 4.16
- glycan array binding signal (z-score) [15]: -0.895
- glycan array binding signal (z-score) [16]: -0.967
- glycan array binding signal (z-score) [17]: -0.534
- glycan array binding signal (z-score) [18]: -0.892
- glycan array binding signal (z-score) [19]: -0.646
- glycan array binding signal (z-score) [20]: -0.543
- glycan array binding signal (z-score) [21]: -0.86
- glycan array binding signal (z-score) [22]: -0.09
- glycan array binding signal (z-score) [23]: -0.052
- glycan array binding signal (z-score) (Neu5Gc(a2-6)GalNAc): 0.551
